Drawing on PubChem BioAssay AID743100 (Vanderbilt Specialized Chemistry Center, 2013), this text covers % ACh max response for 33 compounds.

The structures appear in SMILES notation. Calls of active or inactive are those of the source.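 The calls were made as follows: active = calcium response above 60% of the acetylcholine maximum at human M5, as a positive modulator; inactive = the rest.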

The assay deals with Muscarinic acetylcholine receptor M5 (Homo sapiens) (UniProt P08912). Briefly: potentiators of ACh response at human M5 – cell-based, single concentration, CHO-K1 hM5, calcium flux (AID 743100). The note with it: CHO-K1 hM5, Fluo-4 calcium flux, ACh EC20, active compounds read high; at 10 µM unless noted. A general note: Calcium assays in cells follow changes in intracellular calcium, usually with a dye or a luminescent sensor.
Sequence of Muscarinic acetylcholine receptor M5 (Homo sapiens) (P08912 whole entry, looked up): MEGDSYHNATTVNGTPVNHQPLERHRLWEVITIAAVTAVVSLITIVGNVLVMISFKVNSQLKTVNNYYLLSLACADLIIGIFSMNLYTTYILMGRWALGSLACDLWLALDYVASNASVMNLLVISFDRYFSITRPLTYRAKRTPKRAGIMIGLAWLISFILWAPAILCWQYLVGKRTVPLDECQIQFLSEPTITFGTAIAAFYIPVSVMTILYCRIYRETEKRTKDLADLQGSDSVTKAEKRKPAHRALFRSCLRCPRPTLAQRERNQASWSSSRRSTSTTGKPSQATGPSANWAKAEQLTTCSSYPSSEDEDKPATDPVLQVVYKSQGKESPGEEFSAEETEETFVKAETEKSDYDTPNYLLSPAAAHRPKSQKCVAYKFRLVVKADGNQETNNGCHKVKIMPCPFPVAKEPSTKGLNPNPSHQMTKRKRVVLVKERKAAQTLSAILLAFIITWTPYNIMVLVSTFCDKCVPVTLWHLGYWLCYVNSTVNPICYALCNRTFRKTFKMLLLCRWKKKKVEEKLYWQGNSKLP
Regarding `CCN(Cc1cccc(F)c1)C(=O)C1CCN(S(=O)(=O)c2ccc3cn[nH]c3c2)CC1`, the % ACh max response was 84.8% (active).
`CCOC(=O)C1(Cc2ccccc2)CCN(S(=O)(=O)c2ccc3occc3c2)CC1`: the % ACh max response is 18.7% (inactive).
With `CCc1ccc(S(=O)(=O)N2CCC(C(=O)N(CC)Cc3ccccc3)CC2)cc1` the figure was 64.3% [at 30 µM] (active).
With `CCN(Cc1ccccc1C(F)(F)F)C(=O)C1(F)CCN(S(=O)(=O)c2ccc3[nH]ncc3c2)CC1`, the % ACh max response was 75.9% (active).
Regarding `CCN([C@H](C)c1ccccc1)S(=O)(=O)C1CCN(S(=O)(=O)c2ccc3cn[nH]c3c2)CC1`, the % ACh max response was 19.4% (inactive).
As to `CCN(Cc1cccc(OC)c1)C(=O)C1CCN(S(=O)(=O)c2ccc3cn[nH]c3c2)CC1`, the % ACh max response is 74.2% (active).
With `CCN(Cc1ccccc1)C(=O)C1CCN(S(=O)(=O)c2ccc(C(F)(F)F)cc2)CC1`, the % ACh max response is 62.6% [at 30 µM] (active).
As to `CCN(Cc1ccccc1)C(=O)C1CCN(S(=O)(=O)c2ccncc2)CC1`, the % ACh max response was 24.6% (active).
To `CCN(Cc1ccccc1Cl)C(=O)C1CCN(S(=O)(=O)c2ccc3cn[nH]c3c2)CC1` belongs 90.7% (active); to `CCN(Cc1ccccc1)C(=O)C1CCN(S(=O)(=O)c2ccc(OC(F)(F)F)cc2)CC1`, 71.7% [at 30 µM] (active); to `CCN(Cc1ccccc1)C(=O)C1CCN(S(=O)(=O)c2cccc(C#N)c2)CC1`, 61% [at 30 µM] (active).
With `CCN(Cc1ccccc1)C(=O)C1CCN(S(=O)(=O)c2ccc3c(c2)OCO3)CC1`, the % ACh max response was 62.9% (active).
As to `CCN(Cc1ccccc1)C(=O)C1CCN(S(=O)(=O)C(C)C)CC1`, the % ACh max response was 20.8% [at 30 µM] (inactive).
For `CC(=O)N(Cc1ccccc1)CC1CCN(S(=O)(=O)c2ccc3c(c2)OCCO3)CC1`, the % ACh max response was 7.56% (inactive).
Regarding `CC1c2ccccc2CCN1C(=O)C1CCN(S(=O)(=O)c2ccc3cn[nH]c3c2)CC1` (stereo not drawn), the % ACh max response is 36.3% (inactive).
With `COc1ccc(S(=O)(=O)N2CCC(C(=O)N3CCCC3c3ccccc3)CC2)cc1` (stereo not drawn), the % ACh max response is 25.6% [at 30 µM] (inactive).
To `CCN(Cc1ccccc1)C(=O)C1CCN(C(=O)c2ccc(OC)cc2)CC1` belongs 25.5% [at 30 µM] (inactive); to `CCN(Cc1ccccc1)C(=O)C1CCN(S(=O)(=O)c2ccc3occc3c2)CC1`, 82.1% [at 30 µM] (active); to `CCN(Cc1ccccc1)C(=O)C1CCN(S(=O)(=O)c2ccccn2)CC1`, 36.4% (inactive).
To `CCN(Cc1ccccc1)C(=O)C1CCN(S(=O)(=O)c2ccc(F)cc2)CC1` belongs 56.2% [at 30 µM] (inactive); to `CCN(Cc1ccccc1)C(=O)C1CCN(S(=O)(=O)c2ccc3nn(C)cc3c2)CC1`, 51.4% (inactive).
In the case of `CCN(Cc1ccccc1C(F)(F)F)C(=O)C1CCN(S(=O)(=O)c2ccc3[nH]ncc3c2)CC1`, the % ACh max response was 90.2% (active).
On to `CC(=O)N(Cc1ccccc1)CC1CCN(S(=O)(=O)c2ccc3cn[nH]c3c2)CC1`, for which the % ACh max response is 11.4% (inactive).
Consider `CCN(Cc1ccc(F)cc1)C(=O)C1CCN(S(=O)(=O)c2ccc3cn[nH]c3c2)CC1`, for which the % ACh max response is 52.1% (inactive).
In the case of `CCN(Cc1ccccc1)C(=O)C1CCN(S(=O)(=O)CC(C)C)CC1`, the % ACh max response was 21.3% [at 30 µM] (inactive).
For `CCN([C@H](C)c1ccccc1)S(=O)(=O)C1CCN(S(=O)(=O)c2ccc3occc3c2)CC1`, the % ACh max response is 14.6% (inactive).
In the case of `CCN(C(=O)C1CCN(S(=O)(=O)c2cc(F)c(F)c(F)c2)CC1)[C@H](C)c1ccccc1`, the % ACh max response is 71.9% (active).
Turning to `CCN(Cc1ccccc1C(F)(F)F)C(=O)C1CCN(S(=O)(=O)c2ccc(-n3cccn3)cc2)CC1`, the % ACh max response is 81.9% (active).
On to `CCN(C(=O)C1CCN(S(=O)(=O)N(C)C)CC1)[C@H](C)c1ccccc1`, for which the % ACh max response was 29.1% (inactive).
For the compound `CCN(Cc1ccccc1)C(=O)C1CCN(S(=O)(=O)c2ccc(OC(F)F)cc2)CC1`, the % ACh max response is 66.1% [at 30 µM] (active).
On to `CCN(Cc1ccccc1)C(=O)C1CCN(S(=O)(=O)c2cccc(OC(F)F)c2)CC1`, for which the % ACh max response is 70.2% [at 30 µM] (active).
Turning to `CCN(C(=O)C1CCN(S(=O)(=O)c2ccc(-n3cccn3)cc2)CC1)[C@H](C)c1ccccc1C(F)(F)F`, the % ACh max response is 22.7% (inactive).
Turning to `O=C(NCc1ccccc1)C1(Cc2ccccc2)CCN(S(=O)(=O)c2ccc3occc3c2)CC1`, the % ACh max response was 20.1% (inactive).
